# The campaign covered roughly 370,000 compounds. About 2,300 (0.62%) were called active.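 How the source made its calls: active means lowest replicate activation of at least 40%, so every replicate reaches that level; inactive means the rest.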 The sample as a whole holds a higher share of actives than the screen did.
# Experiment: primary screen for activators of insulin secretion dependent on glucose, INS-1E cells, GLuc reporter luminescence (AID 743287);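 further: 0% = median of neutral control wells and 100% = median of IBMX positive control wells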
# Conditions: INS-1E GLuc reporter insulin secretion, 2-3 h, at 16.6 µM, hits give high values
row,Structure (SMILES),activation
1,COc1ccc(S(=O)(=O)N(C)C[C@H]2Oc3c(NS(=O)(=O)c4cccs4)cccc3C(=O)N([C@H](C)CO)C[C@@H]2C)cc1,-10.4% (inactive)
2,C[C@H]1CN([C@@H](C)CO)C(=O)Cc2cc(NC(=O)Cn3cnnn3)ccc2O[C@@H]1CN(C)Cc1ccc(-c2ccccc2)cc1,-17.4% (inactive)
3,COc1ccc(CCNC(=O)NS(=O)(=O)c2ccc(C)cc2)cc1OC,58.1% (active)
4,CCCCc1nc(NCCN)c(C#N)c2c1CSC(C)(C)C2,44.2% (active)
5,CCOC(=O)c1oc2ccccc2c1NC(=O)c1cccs1,77.1% (active)
6,Cc1cc(C(=O)Nc2cccc3c2O[C@H](CN(C)C(=O)Nc2ccccc2)[C@@H](C)CN([C@H](C)CO)C3=O)n(C)n1,26.8% (inactive)
7,Cc1ccc2c(Cl)c(C(=O)Nc3nn[nH]n3)sc2c1,-4.19% (inactive)
8,COc1ccc(-c2ccccc2[C@H]2[C@@H](C#N)N(C(=O)C3CCC3)[C@@H]2CO)cc1,-4.21% (inactive)
9,O=C(CN(CC1CCCO1)C(=O)CNS(=O)(=O)c1ccc(F)cc1)NCc1ccco1 (stereo not drawn),16.2% (inactive)
10,O=C(C[C@@H]1CC[C@@H]2[C@H](COC[C@H](O)CN2S(=O)(=O)c2ccccc2)O1)N[C@H]1CCN(Cc2ccccc2)C1,4.06% (inactive)
11,O=C(Nc1cc(F)ccc1F)N1CC(=O)N2[C@H](CO)[C@@H](c3ccc(-c4cccnc4)cc3)[C@@H]2C1,13.1% (inactive)
12,CO[C@H]1CN(C)C(=O)c2ccc(NC(=O)NC(C)C)cc2OC[C@H](C)N(Cc2cncnc2)C[C@@H]1C,-3.42% (inactive)
13,COc1ccc(CCNC(=O)CSc2nc(-c3ccc(OC)c(OC)c3)ccc2C#N)cc1,46.1% (inactive)
14,C[C@H]1CN([C@@H](C)CO)C(=O)c2cccc(NC(=O)Nc3ccc(C(F)(F)F)cc3)c2O[C@H]1CN(C)CC1CCCCC1,-0.988% (inactive)
15,CC(C)c1ccc(NS(=O)(=O)c2cn(C)c(=O)n(C)c2=O)cc1,18.1% (inactive)
16,CCOc1ccc(C(C)=O)cc1COC(=O)CN1C(=O)NC2(CCCC2)C1=O,241% (active)
17,Cc1ccnc(NS(=O)(=O)c2ccc(NC(=O)c3ccc(S(=O)(=O)N(C)C)cc3)cc2)n1,7.95% (inactive)
18,Cc1nnc(NC(=O)CSc2nc(C3CCCCC3)nc3ccccc23)s1,16.1% (inactive)
19,Cc1ccccc1-c1ccc([C@H]2[C@H](CO)N3C(=O)CN(C(=O)c4cccnc4)C[C@@H]23)cc1,4.01% (inactive)
20,O=C(C[C@@H]1CC[C@@H](NC(=O)C2CC2)[C@@H](CO)O1)NCc1ccccc1Cl,-6.27% (inactive)
21,CCC(=O)N(C)C[C@@H]1Oc2cc(C#CCOC)ccc2S(=O)(=O)N([C@H](C)CO)C[C@H]1C,8.1% (inactive)
22,COc1ccc(S(=O)(=O)Nc2cccc3c2O[C@@H](CN(C)C(=O)Nc2cccc4ccccc24)[C@H](C)CN([C@@H](C)CO)C3=O)cc1,-8.86% (inactive)
23,CO[C@H]1CN(C)C(=O)c2cc(NC(C)=O)ccc2OC[C@H](C)N(C(=O)CN(C)C)C[C@@H]1C,13.5% (inactive)
24,Cc1ccccc1-c1ccc([C@H]2[C@@H](CO)N3C(=O)CN(C(=O)c4cccnc4)C[C@@H]23)cc1,-14.5% (inactive)
25,N#C[C@H]1[C@H](c2ccccc2)[C@@H](CO)N1C(=O)c1cccnc1,1.43% (inactive)
26,CN(CC(=O)Nc1ccc(C(N)=O)cc1)S(=O)(=O)c1ccc2c(c1)OCCO2,-7.44% (inactive)

row,Structure (SMILES),activation
1,COCCCNC(=S)N(Cc1ccccc1)Cc1ccc(F)cc1,-5.03% (inactive)
2,CO[C@@H]1CN(C)C(=O)c2ccc(NS(C)(=O)=O)cc2OC[C@@H](C)N(C(=O)CC2CC2)C[C@@H]1C,-7.78% (inactive)
3,CC(C)C#Cc1ccc2c(c1)O[C@@H](CN(C)C(=O)C1CCC1)[C@@H](C)CN([C@@H](C)CO)S2(=O)=O,-2.35% (inactive)
4,CCn1c(SCC(=O)Nc2cccc(F)c2)nnc1-c1cc2cc(Br)ccc2o1,85.4% (active)
5,O=C(CSc1nc(C2CC2)nc2ccccc12)Nc1ccc2c(c1)OCCO2,43.1% (active)
6,COc1cccc(NC(=O)N[C@H]2C=C[C@@H](CC(=O)Nc3ccc(-c4ccccc4)cc3)O[C@@H]2CO)c1,58.9% (inactive)
7,COc1ccc(NC(=O)CN(C)S(=O)(=O)c2ccccc2)cc1OC,8.5% (inactive)
8,COc1cccc(-c2ccc3n(c2=O)C[C@@H]2[C@@H](CO)[C@H](C(=O)NC4CCC4)[C@H]3N2C)c1,7.74% (inactive)
9,C[C@@H]1CN([C@@H](C)CO)C(=O)CCCn2cc(nn2)CO[C@@H]1CN(C)C(=O)C1CCCCC1,5.75% (inactive)
10,C[C@H](CO)N1C[C@H](C)[C@@H](CN(C)CC2CC2)OCCCC[C@H](C)Oc2ccc(NC(=O)Cc3ccccc3)cc2C1=O,7.71% (inactive)
11,O=C1[C@H](Cc2ccc(C(F)(F)F)cc2)CCn2nncc2COC[C@@H]2CCCCN12,1.36% (inactive)
12,COc1ccc(NC(=O)Nc2ccc3c(c2)C(=O)N([C@@H](C)CO)C[C@@H](C)[C@@H](CN(C)C(=O)Nc2ccc(F)cc2)OCCCC[C@@H](C)O3)cc1,-7.03% (inactive)
13,CCCCc1c(-c2ccc(Cl)cc2)ncn1CCc1ccccc1OC,-9.43% (inactive)
14,O=C1N[C@H](c2ccccc2)COCc2cn(nn2)CC[C@@H]1Cc1ccc(Cl)cc1,5.93% (inactive)
15,COc1ccc(-c2cc(C(=O)N(C)Cc3ccc(OC)c(OC)c3OC)c3ccccc3n2)cc1OC,62.1% (active)
16,CC(C)C#Cc1ccc2c(c1)O[C@@H](CN(C)CC1CCOCC1)[C@H](C)CN([C@H](C)CO)S2(=O)=O,-9.43% (inactive)
17,Cc1ccnc(NS(=O)(=O)c2ccc(NC(=O)c3oc4ccc(F)cc4c3C)cc2)n1,17.6% (inactive)
18,C[C@@H]1CN([C@H](C)CO)C(=O)c2cc(NS(=O)(=O)c3ccc(F)cc3)ccc2O[C@@H]1CN(C)S(C)(=O)=O,12.8% (inactive)
19,Cc1cccc(CS(=O)(=O)c2ncc(Cl)c(C(=O)Nc3ccc(F)cc3)n2)c1,44.8% (active)
20,CCOc1ncccc1C(=O)Nc1ccc(S(=O)(=O)Nc2nc(C)cc(C)n2)cc1,65.9% (active)
21,Cc1ccc2c(C)c(C(=O)N(C)CCC3CCCCO3)oc2c1C (stereo not drawn),0.532% (inactive)
22,C[C@@H]1CN(C)C(=O)c2cc([N+](=O)[O-])ccc2O[C@@H]1CN(C)C(=O)OC(C)(C)C,16% (inactive)
23,CCOC(=O)c1cnc2c(c(C)nn2CC)c1Cl,7.57% (inactive)
24,Cc1ccc(NC(=O)CSc2nnc(COc3ccccc3C)o2)cc1,6.85% (inactive)
25,COCC(=O)N(C)C[C@H]1Oc2cc(Br)ccc2S(=O)(=O)N([C@H](C)CO)C[C@H]1C,46.1% (active)
26,CC(C)CC#Cc1ccc2c(c1)O[C@H](CN(C)Cc1cccnc1)[C@H](C)CN([C@@H](C)CO)S2(=O)=O,-26.2% (inactive)

row,Structure (SMILES),activation
1,C[C@H](CO)N1C[C@H](C)[C@H](CN(C)S(C)(=O)=O)Oc2ncc(C3=CCCC3)cc2C1=O,23.9% (inactive)
2,CO[C@H]1CN(C)C(=O)c2ccc(NC(=O)c3cc(C)on3)cc2OC[C@@H](C)NC[C@@H]1C,14.3% (inactive)
3,Cc1ccc(-c2cc(C(=O)Nc3nn[nH]n3)c3ccccc3n2)c(C)c1,63.4% (active)
4,C[C@H]1CN([C@@H](C)CO)C(=O)c2cc(NC(=O)C3CCCCC3)ccc2O[C@H]1CN(C)S(=O)(=O)c1cn(C)cn1,17.4% (inactive)
5,CCC1OC(c2ccc([N+](=O)[O-])cc2)=Nc2ccccc21 (stereo not drawn),0.826% (inactive)
6,C#CC(CCN1CCCCC1)(OC)c1ccccc1 (stereo not drawn),17.7% (inactive)
7,CCOc1ncccc1C(=O)NCCc1ccc(OC)cc1,35.2% (inactive)
8,C[C@H](O)C#Cc1cnc2c(c1)C(=O)N([C@@H](C)CO)C[C@H](C)[C@H](CN(C)C(=O)c1ccccc1)O2,11.8% (inactive)
9,COc1ccc(-c2ccccc2C2Cc3nnccc3CN2C(=O)Nc2ccccc2)cc1 (stereo not drawn),60.4% (active)
10,O=S(=O)(NCCc1ccc(Cl)cc1)c1cccs1,-20.9% (inactive)
11,O=C(C1CCOCC1)N1CC(=O)N2[C@H](CO)[C@H](c3ccc(C#CC4CCCCC4)cc3)[C@H]2C1,6.98% (inactive)
12,Cc1ccc(C(C)C)cc1OCCN1CCCC1,12.9% (inactive)
13,CCCc1cc(-c2nc(-c3ccc(C)cc3)cs2)ccn1,90.4% (active)
14,COc1ccc(CCNC(=O)CCn2c(=O)oc3ccccc32)cc1OC,49.9% (inactive)
15,CCCC#Cc1ccc2c(c1)O[C@H](CN(C)C(=O)C1CCCCC1)[C@H](C)CN([C@H](C)CO)S2(=O)=O,-12.4% (inactive)
16,CC(C)C#Cc1ccc2c(c1)O[C@H](CN(C)CC1CCOCC1)[C@@H](C)CN([C@H](C)CO)S2(=O)=O,-18.8% (inactive)
17,COc1ccc(OC)c(NC(=O)c2cnn(-c3ccccc3Cl)c2NC(=O)c2ccco2)c1,-0.082% (inactive)
18,NC(c1csc(NC(=O)Nc2cccc(C(F)(F)F)c2)n1)C1CCCCC1 (stereo not drawn),48.3% (active)
19,COc1cccc(C#Cc2ccc([C@@H]3[C@H]4CN(C(=O)Cc5ccccc5)CC(=O)N4[C@H]3CO)cc2)c1,6.19% (inactive)
20,O=C(CCN1C(=O)C2C3C=CC(C3)C2C1=O)Nc1ccccc1F (stereo not drawn),3.2% (inactive)
21,CC(C)NC(=O)N(C)C[C@@H]1Oc2ncc(C3=CCCCC3)cc2C(=O)N([C@H](C)CO)C[C@@H]1C,-12.5% (inactive)
22,COc1ccc(C2CC(=O)Nc3sc(=N)c4c(N)c(C#N)c(N)nc4c32)cc1OC (stereo not drawn),70.3% (active)
23,CC(C)NC(=O)N(C)C[C@@H]1OCCCC[C@H](C)Oc2ccc(NC(=O)Nc3ccccc3)cc2C(=O)N([C@H](C)CO)C[C@@H]1C,-11.5% (inactive)
24,COc1cccc(C#Cc2ccc3c(c2)[C@H]2[C@H](CCN2C(=O)CC2CC2)[C@H](CO)N3)c1,0.458% (inactive)
25,COCC(=O)N1CCC2(CC1)CN(C(=O)Nc1ccccc1F)[C@@H](CO)c1c2c2ccc(OC)cc2n1C,-10.5% (inactive)
26,COc1ccc(NC(=O)Nc2cccc3c2O[C@H](CN(C)Cc2ccncc2)[C@@H](C)CN([C@@H](C)CO)C3=O)cc1,3.69% (inactive)
